Mdm2 MdmX PPI – human Mdm2/MdmX binding inhibition; O15151+Q00987; SaOS-2 split-luciferase Mdm2/MdmX complementation, luminescence; inhibition, % at 8 µM; actives 3% (n = 330,000);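 active = inhibition of at least 50% at 8 µM in the primary screen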
Target sequence (O15151 whole entry, looked up): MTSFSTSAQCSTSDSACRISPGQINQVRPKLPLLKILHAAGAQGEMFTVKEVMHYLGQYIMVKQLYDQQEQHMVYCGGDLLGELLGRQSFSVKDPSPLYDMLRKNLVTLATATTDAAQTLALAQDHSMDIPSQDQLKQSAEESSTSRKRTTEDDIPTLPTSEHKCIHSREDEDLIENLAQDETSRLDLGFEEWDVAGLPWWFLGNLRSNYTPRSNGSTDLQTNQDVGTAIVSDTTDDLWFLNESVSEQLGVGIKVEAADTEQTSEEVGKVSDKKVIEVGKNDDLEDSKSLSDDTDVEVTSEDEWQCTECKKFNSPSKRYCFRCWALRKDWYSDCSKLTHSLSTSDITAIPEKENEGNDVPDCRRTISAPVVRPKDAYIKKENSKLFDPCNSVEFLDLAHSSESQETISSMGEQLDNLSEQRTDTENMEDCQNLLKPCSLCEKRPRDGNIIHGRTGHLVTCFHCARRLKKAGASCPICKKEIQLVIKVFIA
Target sequence (Q00987 whole entry, looked up): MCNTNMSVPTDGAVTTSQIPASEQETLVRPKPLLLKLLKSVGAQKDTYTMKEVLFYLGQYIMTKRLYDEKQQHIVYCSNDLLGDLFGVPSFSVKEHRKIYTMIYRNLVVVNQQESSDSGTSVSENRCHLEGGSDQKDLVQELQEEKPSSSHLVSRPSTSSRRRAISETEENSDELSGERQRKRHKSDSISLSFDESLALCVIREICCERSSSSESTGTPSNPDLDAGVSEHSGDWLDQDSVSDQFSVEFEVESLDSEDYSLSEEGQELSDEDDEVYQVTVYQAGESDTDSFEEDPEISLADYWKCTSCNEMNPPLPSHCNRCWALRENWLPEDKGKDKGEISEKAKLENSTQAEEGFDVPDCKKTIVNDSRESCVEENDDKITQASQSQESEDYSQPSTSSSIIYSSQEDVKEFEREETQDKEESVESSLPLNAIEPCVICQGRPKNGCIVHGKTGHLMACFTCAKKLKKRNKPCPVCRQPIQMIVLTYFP
CSC inhib – cancer stem cell inhibition | cancer stem cell-like cells viability, luminescence | inhibition, % at 7.5 µM | actives 1.1% (n = 300,000) | AID 2717; in the data active = inhibition above about 75%; inconclusive = no clear call, values can overlap the other calls; tested in HMLE shEcad cells
MPTP block – blocks calcium-induced mitochondrial swelling. inhibition, % at 10 µM. actives 1.4% (n = 360,000). isolated mouse mitochondria, Ca2+ swelling absorbance, 30 min;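 active = inhibition of 50% or more, scaled per plate between neutral and stimulator controls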
Calb FLC – C. albicans growth modulation with fluconazole | C. albicans CaCi-2 (fluconazole-resistant clinical isolate) + fluconazole, Alamar Blue growth, 48 h | growth inhibition, % (concentration not given with the values) | actives 0.57% (n = 300,000);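 active = growth inhibition above about 58% in most replicates, limit read from the data, passing the limit was not always enough; inconclusive = exactly half the replicates above a set limit; inactive = most replicates below a set limit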;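 also: all wells also contain fluconazole at 8 µg/ml as a sub-toxic cotreatment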
Beta apoptosis – blocks beta cell apoptosis | AID 435005 | INS-1E cytokine-induced death, ATP luminescence, 48 h; percent of positive-control rescue, neutral wells zero | actives 0.8% (n = 300,000) | protection from apoptosis, % (test concentration not listed);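 active = Every replicate reaches about 75%, or at least half do and their mean reaches it too, limit read from the data; inconclusive = At least half of replicates reach the limit but their mean does not; inactive = Under half of replicates reach the limit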;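 also: higher means more ATP so stronger rescue from cytokine killing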
Hits are given with their value; n = inactive; u = inconclusive; x = no result shown. Shown are actives, neighbours in structure and some others; about 4.8% of the full set was active somewhere.

SMILES	Mdm2 MdmX PPI	CSC inhib	MPTP block	Calb FLC	Beta apoptosis
Cc1cccc(C)c1NC(=O)C(c1ccnc2ccccc12)N1CCN(C)CC1 (stereo unspecified)	x	x	n	x	x
CCCCCN(C(=O)CCC(=O)OCCOc1cccc(Cl)c1)c1c(N)n(CCCC)c(=O)[nH]c1=O	n	n	n	n	n
CON/C=C(\C=Nc1ccc(Cl)cc1Cl)c1ncc(C(F)(F)F)cc1Cl	n	n	n	94	n
O=C(N/N=C/c1coc2ccc(Cl)cc2c1=O)c1ccc(O)cc1	n	n	n	n	n
CC(Oc1ccc(Br)cc1)C(=O)Nc1ccncc1 (stereo unspecified)	n	n	n	n	n
Cc1c(C(=O)NNC(=O)c2cccnc2)cccc1[N+](=O)[O-]	n	n	n	x	n
Cc1ccccc1/C=N/NC(=O)Cc1ccc(Cl)cc1	n	n	n	n	n
Cc1cc(/C=N/NC(N)=S)c(C)n1-c1cccc(Cl)c1	n	n	n	104	n
CC(=O)Oc1ccc(Cn2c(C)c(C(=O)NCc3ccc4c(c3)OCCO4)sc2=O)cc1	x	x	n	x	x
CSc1cc(-c2ccccc2)n(C)c(=O)c1C#N	n	n	n	103.9	n
CCOc1ccc(CCNC(=O)C2CCCN2C(=O)OCc2ccccc2)cc1OCC (stereo unspecified)	n	n	n	n	n
CCOC(=O)c1ccc(NC(=O)c2ccc(CO)c(C(=O)NC3CCN(C(=O)OCC)CC3)c2)cc1	n	n	n	104	n
CS(=O)(=O)c1ccc(-c2csc(C(O)c3cccc(Cl)c3)n2)cc1 (stereo unspecified)	x	x	n	x	x
Cc1ccccc1N1CCN(c2ccc(NC(=O)C3CCCCC3C(=O)O)cc2)CC1 (stereo unspecified)	n	79	n	n	n
O=C(Oc1ccc(Cl)c2cccnc12)c1cccc([N+](=O)[O-])c1	n	107.8	n	85.0	n
COc1cccc2sc(Nc3nc(-c4ccccn4)cs3)nc12	n	x	n	n	110.9
Cc1ccccc1CC(=O)N1CCCC1	n	n	n	n	n
COc1ccc2sc(-c3ccc(SC)cc3)c(C#CCO)c2c1	n	83.0	n	x	n
FC(F)(F)c1cc(CCN2C(=S)NC[C@@H]2CC2CCCCC2)cc(C(F)(F)F)c1	n	97	n	n	n
Cc1ccccc1OC1C(=O)N(Cc2ccc3c(c2)OCO3)C1c1sccc1C (stereo unspecified)	n	n	n	n	79.1
COc1cccc(-c2sc3ccc(OC)cc3c2C#CC(C)(C)O)c1	n	117.8	n	x	n
Cc1ccc(OC(C)C(=O)N/N=C/c2ccccn2)cc1 (stereo unspecified)	n	n	n	n	n
CCOC(=O)c1cc(C#N)c(N2CCN(c3ccc(OC)cc3)CC2)[nH]c1=O	n	n	n	92	n
O=C(c1cc(-c2ccncc2)nc2ccc(Br)cc12)N1CCN(c2ccccn2)CC1	n	n	n	n	n
O/N=C/c1ccnc(SCc2ccc(Cl)cc2)n1	n	79.6	n	n	x
SMILES	Mdm2 MdmX PPI	CSC inhib	MPTP block	Calb FLC	Beta apoptosis
Cc1cccc(Sc2nc(-c3ccccc3)ncc2C(=O)O)c1	n	n	n	109	n
O=C(O)CC1c2ccccc2CCN1S(=O)(=O)c1cccs1 (stereo unspecified)	n	n	n	n	n
CCc1nc2c(OCc3ccc(F)c(F)c3)cccn2c1N(C)C(=O)c1ccc(OC)cc1	x	x	n	x	x
O=C(Nc1cccc(F)c1)Nc1ccc2c(c1)C(=O)OC2	n	n	n	n	n
CC(C)(C)c1ccccc1NC(=O)c1c(O)c2cccc3c2n(c1=O)CC3	n	n	x	82	n
O=C(N/N=C/c1ccc(O)cc1O)/C(=C/c1ccccc1)CCO	n	96.6	n	n	84.7
Cc1ncc([N+](=O)[O-])n1CCOC(=O)C12CC3CC(CC(C3)C1)C2	n	n	n	n	n
O=C(NCc1ccc(Cl)cc1)c1cccc(NC(=O)c2ccccc2)c1	n	111	n	n	n
CCCCNC(=O)COC(=O)c1c2c(nc3ccccc13)CCC2	n	n	n	n	n
Cc1cc2c(cc1C)-n1nnnc1C(N(C)CCc1ccccc1)C(=O)N2 (stereo unspecified)	x	x	n	x	x
Cc1cc(C)nc(-n2nc(C)c(Br)c2Nc2ccc(Br)cc2)n1	n	n	n	n	n
O=c1cc(-c2ccccc2)[nH]n1-c1nc2ccccc2s1	n	98.0	n	n	n
CC(C)n1cnc2c(N(C)c3cccc(Cl)c3)nc(N(CCO)CCO)nc21	n	n	n	n	n
CC(=O)c1c(C)oc2ccc(N(C(C)=O)S(=O)(=O)c3ccc(Br)cc3)cc12	n	n	n	n	n
Cc1ccc(NC(=O)c2cc(S(=O)(=O)NCCC3=CCCCC3)ccc2F)cc1	n	x	n	n	105
C[C@H](CO)N1C[C@H](C)[C@@H](CN(C)S(=O)(=O)c2ccccc2)Oc2ccc(NC(=O)Nc3ccc(C(F)(F)F)cc3)cc2C1=O	n	102	n	x	n
Cc1nc(N/N=C/c2ccccn2)sc1C	x	n	x	x	110
NC(=O)N1CCC2(CC1)NC(=O)N(c1ccccc1)N2	n	n	n	109	n
CCCCNC(=O)C1C(c2ccc(C(F)(F)F)cc2)=Nc2ccccc2N1C(=O)c1cccc(C(F)(F)F)c1 (stereo unspecified)	x	x	n	x	x
NS(=O)(=O)c1ccc(CCNC(=O)c2ccncc2)cc1	n	n	n	n	n
COc1ccc(C2=Nc3ccccc3N(C(=O)c3cc(Cl)cc(Cl)c3)C2C(=O)NCc2ccccc2)cc1 (stereo unspecified)	x	x	n	x	x
O=C(O)c1cnc(-c2ccccc2)nc1Sc1ccc(Cl)cc1	n	n	n	99	n
Brc1cccc(OCCN2CCc3ccccc3C2)c1	n	84	n	n	n
CCc1ccc2oc(-c3ccc(OC)cc3)cc(=Nc3c(C)n(C)n(-c4ccccc4)c3=O)c2c1	n	n	n	71	n
CCC(CO)[n+]1c(C)cc(/C=C2\Sc3ccccc3N2Cc2ccccc2)cc1C (stereo unspecified)	x	n	n	x	105
SMILES	Mdm2 MdmX PPI	CSC inhib	MPTP block	Calb FLC	Beta apoptosis
O=C(Cc1ccc(Cl)cc1)Nc1ccc2oc(=O)ccc2c1	n	n	n	n	n
COC(=O)c1ccc(C(=O)OC)c(NC(=O)CSc2cccc[n+]2[O-])c1	n	x	n	113	n
CC1C(=O)N(Cc2cn(Cc3ccco3)nn2)CCS(=O)(=O)N1Cc1ccc(-c2ccccc2Cl)cc1 (stereo unspecified)	x	x	n	x	x
O=C1COc2ccc(N3C(=O)C=CC3=O)cc2N1	n	89.3	x	n	n
Cc1ccc(C)c(NC(=O)c2cc(-c3ccccc3)nn2-c2ccccc2)c1	n	89	n	n	n
COC1=C(Nc2ccccc2OC)C(=O)c2ccccc2C1=O	n	n	n	n	83.3
Cc1ccccc1NC1=CC(=O)CC(C)(C)C1	n	n	n	n	x
CCCN(C)C[C@@H]1OCc2cnnn2CCCC(=O)N([C@H](C)CO)C[C@H]1C	x	x	n	x	x
